Rows were chosen to be rich in hits. Some 6.3% of all compounds tested hit in one or more screens of this group.
tim23-1 inh: growth inhibitors of tim23-1 mutant yeast, primary screen, luminescence, uHTS; S. cerevisiae tim23-1 growth, BacTiter-Glo luminescence, 24 h; inhibition, % at 20 µM; hit rate 1.3% among 330,000;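 active means growth inhibition of the mutant yeast at or above 50%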;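 further: temperature-sensitive mutant grown at 25 °C; plate controls were DMSO-treated mutant yeast for no effect and medium wells lacking yeast for full effect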
MPTP inh: mitochondrial permeability transition pore inhibitors, primary screen, biochemical, isolated mouse mitochondria, absorbance | Ca2+ swelling absorbance, 30 min | inhibition, % at 10 µM | hit rate 1.4% among 360,000 | AID 602449, 2012;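 active means inhibition of 50% or more, scaled per plate between neutral and stimulator controls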;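 further: 0% = DMSO wells given calcium and 100% = 1 mM EGTA wells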
Mdm2-MdmX inh: inhibitors of human Mdm2-MdmX association, primary screen, cell-based, luminescence, split luciferase, SaOS-2, uHTS | hit rate 3% among 330,000 | Protein Mdm4 (Homo sapiens) + E3 ubiquitin-protein ligase Mdm2 (Homo sapiens), … | AID 485346, 2010 | SaOS-2 split-luciferase Mdm2/MdmX complementation | inhibition, % at 8 µM;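 active means inhibition of at least 50% at 8 µM in the primary screen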
Target sequence (O15151 whole entry, looked up): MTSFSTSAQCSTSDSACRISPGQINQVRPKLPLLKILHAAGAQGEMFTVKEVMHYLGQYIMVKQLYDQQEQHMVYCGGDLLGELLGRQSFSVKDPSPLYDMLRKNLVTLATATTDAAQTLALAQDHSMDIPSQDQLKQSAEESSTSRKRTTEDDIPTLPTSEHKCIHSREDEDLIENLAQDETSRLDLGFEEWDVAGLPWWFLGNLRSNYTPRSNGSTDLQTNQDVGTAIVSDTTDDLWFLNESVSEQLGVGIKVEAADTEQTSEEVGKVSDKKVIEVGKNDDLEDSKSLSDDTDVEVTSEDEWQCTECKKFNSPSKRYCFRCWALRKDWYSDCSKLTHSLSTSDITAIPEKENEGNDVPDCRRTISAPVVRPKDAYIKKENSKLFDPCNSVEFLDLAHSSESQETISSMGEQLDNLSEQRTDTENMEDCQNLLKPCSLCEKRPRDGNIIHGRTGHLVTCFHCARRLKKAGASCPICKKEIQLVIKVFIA
Target sequence (Q00987 whole entry, looked up): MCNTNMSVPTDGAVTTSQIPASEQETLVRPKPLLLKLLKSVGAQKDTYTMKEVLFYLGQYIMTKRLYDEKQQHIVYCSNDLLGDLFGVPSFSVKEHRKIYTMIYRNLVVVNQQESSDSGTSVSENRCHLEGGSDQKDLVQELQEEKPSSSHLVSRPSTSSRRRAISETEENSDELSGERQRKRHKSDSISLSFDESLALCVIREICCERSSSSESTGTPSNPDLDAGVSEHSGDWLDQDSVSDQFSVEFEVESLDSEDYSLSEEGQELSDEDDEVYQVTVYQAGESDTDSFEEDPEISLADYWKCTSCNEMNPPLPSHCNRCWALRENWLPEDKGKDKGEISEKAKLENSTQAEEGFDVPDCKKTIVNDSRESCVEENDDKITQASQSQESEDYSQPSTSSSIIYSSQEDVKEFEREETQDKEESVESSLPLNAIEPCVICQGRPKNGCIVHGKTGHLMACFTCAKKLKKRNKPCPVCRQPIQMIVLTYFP
TIM10 inh: growth inhibitors of isogenic TIM10 control yeast, primary screen, counter-screen for tim10-1 yeast inhibitor project, luminescence, uHTS. S. cerevisiae TIM10 strain growth, BacTiter-Glo luminescence, 24 h. inhibition, % at 10 µM. hit rate 1.4% among 330,000. AID 463195, 2010;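 active means inhibition of 40% or more at the single tested concentration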;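 further: wild-type TIM10 isogenic control strain grown at permissive 25 °C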
tim10-1 inh: growth inhibitors of tim10-1 mutant yeast, primary screen, luminescence, uHTS. S. cerevisiae tim10-1 ts strain growth, BacTiter-Glo, 24 h. inhibition, % at 20 µM. hit rate 2.2% among 330,000;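 active means inhibition of at least 40%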;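 further: mutant grown at 25 °C; 0% = DMSO wells with yeast and 100% = wells holding no yeast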
Mdm2 MdmX conf: Mdm2-MdmX complex disruptors, retested hits, confirmation, luminescence, single concentration. shares compounds with Mdm2-MdmX inh. Mdm2-MdmX binding, luminescent assay. inhibition, % at 8 µM. hit rate 55% among 10,000; in the data active means inhibition above about 40%
FLuc counter: full-length luciferase signal inhibition, confirmation, counter-screen for Mdm2/MdmX interaction inhibitor project, cell-based, single concentration, SaOS-2; shares compounds with Mdm2-MdmX inh; SaOS-2 full-length luciferase counterscreen, luminescence; inhibition, % at 8 µM; hit rate 77% among 6,200;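 active means mean inhibition at 8 µM reaching about 37%, which flags the compound as non-specific, limit read from the data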;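 further: p53-null SaOS-2 cells with luciferase driven by a doxycycline-inducible promoter; compound on cells about two nights before reading with doxycycline added after day one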
Rh123 counter: fluorescence retest of MPTP screen hits in isolated mitochondria, single concentration; shares compounds with MPTP inh; membrane potential, Rhodamine 123 fluorescence; inhibition, % at 10 µM; hit rate 78% among 5,000; in the data active means inhibition above about 22%;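 further: 0% = DMSO vehicle and 100% = positive control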
MPTP swell DR: mitochondrial permeability transition pore inhibitors, dose response, biochemical, absorbance, uHTS hits; shares compounds with MPTP inh; isolated mitochondria swelling; IC50, µM; hit rate 58% among 780; in the data active means IC50 below about 20 µM
MPTP cs DR: fluorescent counter-screen in isolated mitochondria, dose response, counter-screen for MPTP inhibitor project, biochemical, fluorescence, uHTS hits. hit rate 49% among 780. IC50, µM. shares compounds with MPTP inh. isolated mitochondria counterscreen, fluorescence read-out; in the data active means IC50 below about 80 µM
* hit, by the source's call; i = inactive; . = not tested or not shown; + = active, no number.

SMILES | tim23-1 inh | MPTP inh | Mdm2-MdmX inh | TIM10 inh | tim10-1 inh | Mdm2 MdmX conf | FLuc counter | Rh123 counter | others
O=C(Nc1ccc2ccccc2c1)c1cn(-c2ccccc2)nc1-c1cccs1 | 17 | 70* | -13 | 8 | 25 | . | . | 70*
CCC(NC(=S)NCc1ccc(F)cc1)c1ccc(C(C)C)cc1 (configuration not stated) | 30 | 79* | 76* | 24 | 32 | 23 | . | 91*
Cc1nonc1NC(=O)CSc1nc(C23CC4CC(CC(C4)C2)C3)nc2ccccc12 | 10 | 79* | 52* | 10 | 17 | 23 | . | 72*
O=C(N/N=C\c1cc(Br)ccc1O)c1ccc(S(=O)(=O)N2CCCCC2)cc1 | 6 | 66* | 70* | 26 | 18 | 75* | 21 | 53*
COc1cccc(/C=N/NC(=O)CCn2c3ccccc3c3ccccc32)c1 | 7 | 7 | 11 | 9 | 6 | . | . | .
CN(CC(=O)OCC(=O)Nc1ccccc1)S(=O)(=O)c1ccc(Cl)cc1 | -5 | 2 | -48 | -5 | 5 | . | . | .
Cc1ccc(S(=O)(=O)n2ccc3c(OCCOCCNCc4ccc(F)cc4)cccc32)cc1 | 30 | 68* | 54* | 33 | 18 | 23 | . | 86*
Cc1ccc(NC(=O)c2ccc(-n3cccn3)c([N+](=O)[O-])c2)cc1 | 12 | 8 | -9 | 2 | -5 | . | . | .
CCN1CCN(c2ccc(NC(=O)CCc3c(C)nc4c(-c5ccccc5)c(C)nn4c3C)cc2)CC1 | -30 | 54* | 89* | -17 | -13 | 44* | 66* | -25 | MPTP swell DR=15*;MPTP cs DR=>80
CC(C)Nc1ncnc2ccc(Br)cc12 | 3 | 59* | 67* | 1 | 7 | 68* | 25 | 38*
CCOc1cc(N(CC)CC)ccc1/C=C(/C#N)c1nc2ccccc2[nH]1 | -99 | 82* | 51* | -30 | -44 | 47* | 92* | 54*
O=[N+]([O-])c1cccc(S(=O)(=O)NCc2ccncc2)c1 | -31 | 82* | -2 | 9 | -43 | . | . | 60*
O=S1c2ccccc2Sc2ccccc21 | . | 1 | . | . | . | . | . | .
CC(=O)c1cccc(NC(=S)NC(=O)Cc2ccc(Cl)cc2)c1 | 21 | 0 | -11 | 36 | 2 | . | . | .
O=C(c1cc2c(c(-c3cccc(-c4ccncc4)c3)n1)[C@@H](CCO)N(C(=O)c1ccc3c(c1)OCO3)C2)N1CCOCC1 | . | 1 | . | . | . | . | . | .
CCOc1ccc(NC(=S)c2ccc3ccccc3n2)cc1 | 6 | -2 | -14 | 16 | 23 | . | . | .
CN1CC2=Cc3ccccc3OC23Oc2ccccc2C=C3C1 | 28 | 65* | 59* | 23 | 28 | 25 | . | -6 | MPTP swell DR=i;MPTP cs DR=>80
Cc1nnc(N=c2ssnc2Cl)o1 | 39 | 1 | 48 | 28 | 27 | . | . | .
N#CC1=C(N)NC(SCc2ccccc2)=C(C#N)C12CCCCC2 | -131 | 68* | 64* | -31 | -57 | 61* | 72* | 74*
c1ccc(CN2CCC(Nc3nc(-c4ccccc4)nc4ccccc34)CC2)cc1 | 30 | 106* | 83* | 32 | -10 | 39 | 85* | -5
CCSc1nnc(NC(=O)NC(CC)(C(F)(F)F)C(F)(F)F)s1 | 10 | 88* | 90* | -1 | 16 | 36 | 64* | 102*
COCCNC(=O)C1(C)CCN(C(=O)c2cc(C(C)(C)C)nn2C)C1 (configuration not stated) | . | 0 | . | . | . | . | . | .
O=c1[nH]c2ccc(S(=O)(=O)N3CCCCC3)cc2[nH]1 | 4 | 1 | -4 | 5 | 2 | . | . | .
CCC(C)CN1C(=O)CN(S(C)(=O)=O)CC1(C)C(=O)NC(C)C (configuration not stated) | . | -1 | . | . | . | . | . | .
COc1ccc2[nH]c3c(N4CCc5ccccc5C4)ncnc3c2c1 | 49 | 81* | 76* | 30 | 2 | 50* | 63* | 70*
SMILES | tim23-1 inh | MPTP inh | Mdm2-MdmX inh | TIM10 inh | tim10-1 inh | Mdm2 MdmX conf | FLuc counter | Rh123 counter | others
FC(F)(F)c1cc(CO[C@@H]2CCCN[C@@H]2c2ccccc2)cc(C(F)(F)F)c1 | -8 | 103* | 59* | 7 | -12 | 30 | . | -20 | MPTP swell DR=4.3*;MPTP cs DR=54*
O=C(Cc1ccc(S(=O)(=O)N2CCCCC2)s1)Nc1cccc2ccccc12 | 14 | + | 24 | -1 | 10 | . | . | 4 | MPTP swell DR=>100;MPTP cs DR=>80
Oc1c(N=NC(=S)Nc2ccccc2F)c2ccccc2n1Cc1ccccc1Cl | 31 | -2 | 40 | 27 | 23 | . | . | .
CC(=O)Nc1ccc(C(=O)N2CCCCC2c2cc(C(=O)NCc3cccnc3)no2)cc1 (configuration not stated) | . | -1 | . | . | . | . | . | .
CN1OC[C@@H]2CN(C(=O)c3cccc4ccccc34)[C@H](c3ccccc3Br)C[C@@H]21 | . | -1 | . | . | . | . | . | .
CCN(CC)c1ccc(/C=C(/C#N)c2nc3ccc(C)cc3[nH]2)c(OC(C)C)c1 | 17 | 83* | 52* | 4 | 4 | 44* | 79* | 52*
CCCN1CCCc2ccccc21 | -4 | 1 | 17 | -12 | -9 | . | . | .
CCCC(=O)NC(NC(=S)Nc1ccc(N=Nc2ccccc2)cc1)C(Cl)(Cl)Cl (configuration not stated) | -26 | 103* | 86* | 2 | 5 | 89* | 32 | 62*
Cc1nn(-c2cc(C(F)(F)F)ccc2Cl)c2nc(C(F)(F)F)[nH]c(=O)c12 | 7 | 2 | 17 | -2 | -2 | . | . | .
CC(=O)Nc1cc(-c2ccccc2N(C)C)cn2c(-c3ccc(S(C)(=O)=O)cc3)cnc12 | . | -1 | . | . | . | . | . | .
O=C(O)CCC(=O)Nc1cccc(-c2nc3ccccc3o2)c1 | 3 | 2 | 5 | 11 | 21 | . | . | .
O=S1(=O)N[C@@H](Cc2ccccc2)COc2cc(N3CCN(Cc4ccccc4F)CC3)ccc21 | . | 1 | . | . | . | . | . | .
O=C(Nc1cc(Cl)ccc1Cl)c1cc(-c2ccco2)on1 | -23 | -2 | 62* | -17 | -19 | 12 | . | .
Cc1cc(C)c(-c2csc(Cc3nc(-c4cc5ccccc5oc4=O)cs3)n2)cc1C | 13 | 53* | 33 | -1 | 15 | . | . | 10 | MPTP swell DR=6.3*;MPTP cs DR=7.8*
